Bioassay records deposited in PubChem by National Center for Advancing Translational Sciences (NCATS).
TDP1 cell noCPT = qHTS for Inhibitors of human tyrosyl-DNA phosphodiesterase 1 (TDP1): qHTS in cells in absence of CPT; DT40 Tdp1-/- hTDP1 cells, no CPT, ATP luminescence, 48 h; Potency, µM (titrated, usually from 46.2 µM), for inactives: top-dose activity change, negative = growth inhibition, actives largely listed as inhibitors; 420,000 tested, 15% active; AID 686978, 2013; further: potency means the concentration at half of the fitted maximal effect; nearly all actives have a fitted effect of over 55% in size
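Luminescent ATP content (CellTiter-Glo) served as the growth readout. Knockout chicken DT40 cells expressing human TDP1 were exposed to compounds without camptothecin for a minimum 48 hr at 37 °C.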
Gal4-VP16 FLuc = VP16 counterscreen qHTS for inhibitors of ROR gamma transcriptional activity | Drosophila S2 Gal4-VP16 UAS-luciferase, luminescence, 20 h | Potency, µM (series often up to 53.6 µM), inactives show top-dose activity, negative = inhibition, usual class: inhibitors | 310,000 tested, 3.5% active | AID 2546, 2010;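 further: Gal4-VP16 expression switched on by copper sulfate through the metallothionein promoter; potency means the concentration at half of the fitted maximal effect; nearly all actives have a fitted effect of over 50% in size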
ELG1 DNA repair = qHTS screen for small molecules that inhibit ELG1-dependent DNA repair in human embryonic kidney (HEK293T) cells expressing luciferase-tagged ELG1; AID 504467, 2011; 330,000 tested, 2.3% active; HEK293T ELG1-luciferase reporter, luminescence, 16 h; DNA damage induced by 5-fluorouridine; Potency, µM (top dose mostly 46.1 µM), for the others: top-dose activity change, negative = inhibition, usual class: inhibitors; further: potency means the concentration at half of the fitted maximal effect; nearly all actives have a fitted effect of over 55% in size
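DMSO vehicle served as the neutral condition. Each well held 2,000 cells given 5-fluorouridine plus compound; after 16 hr at 37 °C/5% CO2, ONE-Glo was added and luciferase measured 30 min later.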
RORg inh = qHTS for inhibitors of ROR gamma transcriptional activity. Nuclear receptor ROR-gamma (Mus musculus), P51450. Drosophila S2 Gal4-RORgamma UAS-luciferase reporter, 20 h. Potency, µM (titrated, usually from 53.6 µM), for the others: at the highest dose activity change, negative = inhibition, actives largely listed as inhibitors. 310,000 tested, 5.4% active; further: potency means the concentration at half of the fitted maximal effect; nearly all actives have a fitted effect of over 60% in size
Target sequence (P51450 whole entry, looked up, the tested form may be a part): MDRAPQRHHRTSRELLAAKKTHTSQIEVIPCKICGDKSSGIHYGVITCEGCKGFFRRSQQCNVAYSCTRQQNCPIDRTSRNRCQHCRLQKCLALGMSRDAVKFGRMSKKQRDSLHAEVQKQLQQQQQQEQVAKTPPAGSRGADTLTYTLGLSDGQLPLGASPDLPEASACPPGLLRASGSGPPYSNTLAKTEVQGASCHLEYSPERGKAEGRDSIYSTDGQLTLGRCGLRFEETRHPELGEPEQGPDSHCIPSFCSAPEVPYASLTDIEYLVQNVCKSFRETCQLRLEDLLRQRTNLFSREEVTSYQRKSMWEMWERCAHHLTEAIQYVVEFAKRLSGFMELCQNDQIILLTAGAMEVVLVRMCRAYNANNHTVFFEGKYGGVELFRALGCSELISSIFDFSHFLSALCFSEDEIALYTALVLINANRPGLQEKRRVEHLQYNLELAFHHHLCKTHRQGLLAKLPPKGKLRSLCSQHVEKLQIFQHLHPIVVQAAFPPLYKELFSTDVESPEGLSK
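Read-out: Photinus luciferase luminescence; inhibitors lower reporter signal. Insect Schneider cells with Gal4-ROR gamma fusion under metallothionein promoter, UAS reporter; 700 uM final copper sulfate induction, 20 hr, ambient temperature.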
IL1B secr inh = qHTS for Inhibitors of Inflammasome Signaling: IL-1-beta AlphaLISA Primary Screen | activity change, % at 57.5 µM | THP-1 LPS/ATP IL-1B secretion, AlphaLISA, 16 h; hits give low values | AID 743279, 2014 | 360,000 tested, 4.7% active; in the data active means activity change below about -50%; inconclusive means mostly about -30% to -49%
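Secreted IL-1B measured by AlphaLISA bead assay after 16 h compound exposure of THP-1 cells; compounds (final up to 57.5 uM) added 1 h before LPS (250 ng/mL) and ATP (1.25 mM) stimulation; lower signal means less secretion.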
TDP1 cell CPT = qHTS for Inhibitors of human tyrosyl-DNA phosphodiesterase 1 (TDP1): qHTS in cells in presence of CPT | chicken DT40 Tdp1-/-;hTDP1 cells + 20 nM CPT, ATP luminescence, 48 h | Potency, µM (top dose mostly 46.2 µM), inactives show top-dose activity change, negative = growth inhibition, actives largely listed as inhibitors | 420,000 tested, 12% active; further: potency means the concentration at half of the fitted maximal effect; nearly all actives have a fitted effect of over 55% in size
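Chicken DT40 Tdp1-/- cells complemented with human TDP1, 400 cells/well, exposed to compounds plus 20 nM camptothecin for at least 48 h at 37 C; viability read as ATP content by CellTiter-Glo luminescence.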
* = called active by the depositor; i = inactive; ? = inconclusive; nt = no result given; [ ] = remark or other dose. The list is not random: actives were taken first. Their share in the collection is about 21%. Unless noted, the call rests on the fitted dose curve; in most records, active means well fitted curve in the direction sought with a large enough effect; inconclusive means small, poorly fitted or top-dose-only effect, or another doubt; inactive means no such curve, though single readings can be large; an effect the other way counts as inactive or inconclusive. On the % scale 0 is the no-effect control and ±100 the full control effect.

SMILES | TDP1 cell noCPT | Gal4-VP16 FLuc | ELG1 DNA repair | RORg inh | IL1B secr inh | TDP1 cell CPT
COc1cc(OC)c2ccc(=O)oc2c1C(CCN1CCCC1)c1ccc(N(C)C)cc1 (stereo not drawn) | ? | -2% | 23% | -2% | -2 | 9.2µM*
CCSc1ccccc1C(=O)N1CCC2(CC1)CC(=O)c1ccccc1O2 | 16µM* | nt | ? | nt | -1 | -46%
CC(=O)Nc1ccc2c(c1)OCCO2 | 1% | 2% | 18% | -2% | 8 | 10%
CC(C)OC(=O)c1cn(-c2ccccc2)nc1-c1ccco1 | ? | nt | -6% | -9%[0.365 µM] | -90* | ?
CN1CCc2c(sc(NC(=O)C3CCCCC3)c2C(N)=O)C1 | 1% | 0% | ? | -10% | -21 | 16%
CCc1ccc(OCC2c3cc(OC)c(OC)cc3CCN2C(=S)NC)cc1 (stereo not drawn) | ? | 6% | ? | 11µM* | 0 | ?
CCc1nc2ccc(C(=O)Nc3cccc(OC)c3)cn2c1N(C)CCCc1ccccc1 | ? | nt | nt | nt | -51* | ?
CC1CCC2(CC1)NC(=O)N(CC(=O)NCc1ccc(Cl)cc1)C2=O (stereo not drawn) | ? | nt | 0% | nt | -6 | -26%
COc1ccc(S(=O)(=O)N(CC(=O)NCCSc2ccccc2)c2ccc(C)cc2)cc1 | 13µM* | nt | nt | nt | nt | 18µM*
COc1cccc(N2CC(NC(=O)C3CCCCC3)CC2=O)c1 (stereo not drawn) | -2% | nt | nt | nt | nt | -29%
CC(C)(C)N1C(=O)[C@H]2[C@@H](c3ccc(Br)cc3)N3C(=O)N(c4cccc(F)c4)C(=O)[C@@]3(Cc3ccccc3)[C@H]2C1=O | ? | nt | 17% | nt | -5 | ?
Cc1cc(C)c(S(=O)(=O)N2CCN(C(=O)c3ccccc3OCc3c(C)noc3C)CC2)c(C)c1 | -30% | nt | nt | nt | ? | ?
Cc1cc2nn(-c3cccc4ccccc34)nc2cc1N | 18µM* | 25% | ? | -1% | 30 | 21µM*
O=C(Nc1ccc2oc(-c3ccc4ccccc4c3)nc2c1)c1ccc2c(c1)OCCO2 | 8.2µM* | -24% | ? | -14% | 1 | 5.8µM*
Cc1cccc(CNc2ccnc(-c3ccccc3CN(C)C)n2)c1 | 7.3µM* | 1% | nt | -31% | nt | 13µM*
NS(=O)(=O)c1ccc(CNC(=O)c2cc(-c3ccccn3)nc3ccc(Cl)cc23)cc1 | ? | -11% | ? | -21% | 32 | -30%
CC(C)C(=O)NC(=S)Nc1sc2c(c1C(N)=O)CCCC2 | ? | 10% | ? | 27% | -6 | ?
CN(C)c1ccc(CNC(=O)CCS(=O)(=O)c2ccc3c(c2)n(C)c(=O)c(=O)n3C)cc1 | -3% | 3% | 11% | -9% | 0 | -10%
Cc1ccc(S(=O)(=O)NCC2CCC(C(=O)NCCCN3CCCC3=O)CC2)cc1 (stereo not drawn) | 30% | -3% | 2% | 4% | -11 | -20%
COc1ccc2c(c1)[C@H]1[C@H](CO2)[C@H](c2ccccc2)[C@]2(C)C(=O)N[C@@H](C)C(=O)N12 | nt | nt | 14% | nt | nt | nt
CCOC(=O)c1cccc(NC(=O)NC(C)c2c(-n3cccc3)sc3c2CCN(C)C3)c1 (stereo not drawn) | 16µM* | nt | nt | nt | nt | 15µM*
COc1cc(OC)c(C(=O)c2ccccc2[N+](=O)[O-])c(OC)c1 | -20% | nt | nt | nt | 7 | 24%
Cc1cc(C)c2c(-n3cccc3)c(C(=O)NCCc3ccccc3)sc2n1 | ? | nt | nt | nt | nt | -26%
CN1C(C(=O)Nc2ccc(OC(F)(F)F)cc2)=CC(c2cccs2)=NS1(=O)=O | 3.7µM* | 4% | 13% | 32% | -4 | ?
CC(C)(C)c1ccc(/C=N/OCC(=O)NCc2ccc(F)cc2)cc1 | 16µM* | -27% | ? | ? | -69* | ?
SMILES | TDP1 cell noCPT | Gal4-VP16 FLuc | ELG1 DNA repair | RORg inh | IL1B secr inh | TDP1 cell CPT
Cn1c(=O)c2cc(NC(=O)NCc3ccccc3)ccc2n1Cc1cccc(C(F)(F)F)c1 | ? | nt | nt | nt | 23 | ?
Cn1cccc1C(=O)N1CCC[C@@]2(CCN(Cc3cc(C(F)(F)F)cc(C(F)(F)F)c3)C2)C1 | ? | -1% | nt | ? | nt | ?
Cc1nc2ccc(S(=O)(=O)Nc3cccc(-c4nc5cccnc5s4)c3C)cc2s1 | 26µM* | ? | 5% | -22% | 41 | ?
COc1ccc(N(C)C(=O)c2cc3c(s2)-c2ccccc2OC3)c(OC)c1 | 9.2µM* | 1% | ? | 2% | -73* | 15µM*
C/C=C1\COC(C(=O)NCc2cccc(OC)c2OC)(C(F)(F)F)C=C1C=C1CCCCC1 (stereo not drawn) | 16µM* | 2% | nt | ? | ? | 15µM*
CC(=O)c1ccc(N2CCN(S(=O)(=O)c3ccc4c(c3)CC(C)N4C(=O)C3CC3)CC2)cc1 (stereo not drawn) | 5.8µM* | 11µM* | ? | -41% | 4 | 4.6µM*
COc1cc(C(=O)Nc2scc(-c3ccc(C)cc3)c2C(=O)O)cc(OC)c1OC | 0% | -2% | -28% | 28% | -18 | -11%
CCCCNC(=O)C1C(c2ccc(OC)cc2)=Nc2ccccc2N1C(=O)c1cccnc1 (stereo not drawn) | -30% | nt | nt | nt | -21 | ?
COc1ccccc1N1CCN(CCCn2c(=S)[nH]c3ccccc3c2=O)CC1 | 9.2µM* | ? | ? | 13µM* | -21 | 13µM*
Cc1ccc(CNC(=O)CCCCn2c(=O)c3ccccc3n(Cc3c(C)cc(C)cc3C)c2=O)cc1 | -10% | nt | nt | nt | nt | -1%
O=C(COc1cccc(Br)c1)Nc1ccc(Cl)c(S(=O)(=O)N2CCOCC2)c1 | 16µM* | nt | 23µM* | nt | ? | 21µM*
C(=C\c1ccccc1)/CN1CCN(C(c2cc3ccccc3o2)c2nnnn2C2CCCCC2)CC1 (stereo not drawn) | ? | nt | nt | nt | ? | 18µM*
CC1=N/C(=C\c2ccc(OC(C)C)cc2)C(=O)N1c1ccc(C(=O)O)cc1 | -13% | 1% | 0% | 14% | -21 | ?
CCC(=O)c1ccc(OCC(=O)NCC2COc3ccccc3O2)cc1 (stereo not drawn) | -24% | nt | 6% | nt | 9 | -21%
COc1cc(/C=C2\SC(=S)N(CCC(=O)Nc3ccccc3O)C2=O)cc(OC)c1OC | ? | ? | 7.3µM* | 32% | -5 | ?
Cc1cc(=O)[nH]c(N/N=C/c2cccc(Br)c2)n1 | ? | -4% | ? | -4% | -12 | -4%
CCOc1ccccc1NC(=S)NCCc1ccc(F)cc1 | ? | 10µM* | -10% | 1.6µM* | 1 | ?
